# Laboratory results as given in PubChem BioAssay (Tox21).
# Inconclusive results are not listed. The source made the active and inactive calls. Unless noted, calls follow the shape of the dose curve; as a rule, active = well fitted cell-killing curve with a large enough effect in the repeat runs (not every such curve was filed as active); inconclusive = weak or mixed curves, or effect the other way; inactive = no such curve, though single readings can be large or run the other way.
# Molecular target: Bile acid receptor (Homo sapiens) (UniProt Q96RI1)
# Assay: qHTS assay to identify small molecule agonists of the farnesoid-X-receptor (FXR) signaling pathway (AID 743220; active = well fitted activation curve with a large enough effect in the signal ratio in the repeat runs, not every such curve was filed as active; the % refers to the signal ratio)
# Conditions: HEK293T FXR-UAS-bla, beta-lactamase FRET ratio, 16 h; series mostly up to 62.6 µM
# Method in brief: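 Beta-lactamase reporter under UAS control in GeneBLAzer FXR HEK 293T cells (5000/well) measured with LiveBLAzer FRET substrate after 2 h at room temperature. Compound exposure lasted 16 h at 37C.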
# Sequence of Bile acid receptor (Homo sapiens) (Q96RI1 whole entry, looked up): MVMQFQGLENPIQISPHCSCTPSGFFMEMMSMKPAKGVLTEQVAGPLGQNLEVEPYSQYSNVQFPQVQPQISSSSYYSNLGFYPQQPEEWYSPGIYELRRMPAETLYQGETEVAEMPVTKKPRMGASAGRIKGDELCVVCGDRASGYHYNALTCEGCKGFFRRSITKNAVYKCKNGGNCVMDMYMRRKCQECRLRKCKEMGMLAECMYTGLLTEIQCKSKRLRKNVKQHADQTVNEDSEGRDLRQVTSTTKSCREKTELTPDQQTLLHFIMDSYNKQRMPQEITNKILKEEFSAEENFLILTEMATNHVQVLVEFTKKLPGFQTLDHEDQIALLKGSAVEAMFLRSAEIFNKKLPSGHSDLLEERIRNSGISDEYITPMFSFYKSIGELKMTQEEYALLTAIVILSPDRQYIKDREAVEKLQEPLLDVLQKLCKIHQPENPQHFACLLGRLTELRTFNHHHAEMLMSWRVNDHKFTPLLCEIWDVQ
row,Compound,outcome
1,c1ccc2c(c1)Cc1ccccc1-2,inactive
2,O=C(O)Cn1c(=O)n(Cc2ccc(Br)cc2F)c(=O)c2ccc(Cl)cc21,inactive
3,CCOCCOCCOCCO,inactive
4,O=C(O)c1ccc(S(=O)(=O)N(Cl)Cl)cc1,inactive
5,Clc1ccccn1,inactive
6,CCO[Si](CCC#N)(OCC)OCC,inactive
7,COC(=O)CCCC(=O)OC,inactive
8,C=CCc1ccc(OC)c(OC)c1,inactive
9,O=S(=O)(O)c1ccccc1,inactive

# System: not listed separately
# Assay: qHTS assay to identify small molecule antagonists of the farnesoid-X-receptor (FXR) signaling pathway - cell viability counter screen (AID 743221); also: nearly all actives have a fitted effect of over 50% in size
# Conditions: FXR-bla HEK293T viability, CellTiter-Glo luminescence, 16 h; series mostly up to 62.6 µM
# Method in brief: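 Cytotoxicity counter screen run in the FXR-bla reporter wells: HEK 293T cells exposed to compound with 50 uM (final) chenodeoxycholic acid for 16 h, 37 C, then viability measured by CellTiter-Glo luminescence after 30 min, room temperature.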
row,Compound,outcome
1,NCCN1CCNCC1,inactive
2,CCCCCCCC=O,inactive
3,O=c1[nH]cnc2[nH]ncc12,inactive
4,c1ccc2c(c1)Cc1ccccc1-2,inactive
5,CC1(C)CC(N)CC(C)(CN)C1 (stereo unspecified),inactive
6,CCCCCCO,inactive
7,O=C(O)Cn1c(=O)n(Cc2ccc(Br)cc2F)c(=O)c2ccc(Cl)cc21,inactive
8,OCc1ccccc1,inactive
9,Cc1ccc(C(C)C)c(O)c1,inactive
10,C=CC(=O)OCCC(=O)O,inactive
11,C=CC(C)CCCC(C)(C)O (stereo unspecified),inactive
12,COCCOC(=O)c1ccccc1C(=O)OCCOC,inactive
13,CCCCOC(=O)c1ccc(N)cc1,inactive
14,CC(CCO)CC(C)(C)C (stereo unspecified),inactive
15,C=CCCCCCCCCC(=O)O,inactive
16,C=C(C)[C@H]1CC=C(C)C(=O)C1,inactive
17,CCc1ccccc1CC,inactive
18,CCOCCOCCOCCO,inactive
19,O=C(O)c1ccc(S(=O)(=O)N(Cl)Cl)cc1,inactive

row,Compound,outcome
1,Clc1ccccn1,inactive
2,COCCCN,inactive
3,CN/C(=C\[N+](=O)[O-])NCCSCc1csc(CN(C)C)n1,inactive
4,Brc1ccc(Br)c(Br)c1,inactive
5,CC1(C)NC(=O)NC1=O,inactive
6,CCO[Si](CCC#N)(OCC)OCC,inactive
7,Cc1ccc([N+](=O)[O-])cc1S(=O)(=O)O,inactive
8,O=C(O)c1ccccc1C(=O)O,inactive
9,CC1(C)OC[C@@H]2O[C@@]3(C(=O)O)OC(C)(C)O[C@H]3[C@@H]2O1,inactive
10,CNC(=S)N(C)C,inactive
11,O=C1CCCC1,inactive
12,CC(O)CC(C)(C)O (stereo unspecified),inactive
13,COC(=O)CCCC(=O)OC,inactive
14,C=CCc1ccc(OC)c(OC)c1,inactive
15,Cc1ccc(S(=O)(=O)N=C=O)cc1,inactive
16,O=S(=O)(O)c1ccccc1,inactive
17,CN1C(=O)CC[C@H]1c1cccnc1,inactive
18,CCNC(=S)NCC,inactive
19,C=CC[N+](C)(C)CC=C,inactive

# Molecular target: Vitamin D3 receptor (Homo sapiens) (UniProt P11473)
# Assay: qHTS assay to identify small molecule agonists of the vitamin D receptor (VDR) signaling pathway (AID 743222; calls by dose curve)
# Conditions: HEK293T VDR-UAS-bla, beta-lactamase FRET ratio, 16 h; series mostly up to 63.5 µM
# Method in brief: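 Quantitative HTS agonist-mode screen: compounds in DMSO were pin-transferred onto VDR-bla cells and incubated 16 h at 37C, 5% CO2. Reporter activity was detected with LiveBLAzer B/G FRET substrate after 2 h at room temperature.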
# Sequence of Vitamin D3 receptor (Homo sapiens) (P11473 whole entry, looked up): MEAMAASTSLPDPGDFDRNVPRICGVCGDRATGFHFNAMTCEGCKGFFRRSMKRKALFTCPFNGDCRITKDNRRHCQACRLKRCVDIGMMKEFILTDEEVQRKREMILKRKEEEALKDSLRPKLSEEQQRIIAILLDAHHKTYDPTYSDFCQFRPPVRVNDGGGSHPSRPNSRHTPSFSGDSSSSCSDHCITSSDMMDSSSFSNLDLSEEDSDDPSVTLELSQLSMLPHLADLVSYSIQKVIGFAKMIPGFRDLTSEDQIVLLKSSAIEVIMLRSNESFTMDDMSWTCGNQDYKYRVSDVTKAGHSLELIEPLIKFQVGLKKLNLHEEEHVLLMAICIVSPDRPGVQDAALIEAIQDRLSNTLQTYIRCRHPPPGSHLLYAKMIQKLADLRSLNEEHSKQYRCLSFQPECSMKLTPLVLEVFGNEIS
row,Compound,outcome
1,NCCN1CCNCC1,inactive
2,CCCCCCCC=O,inactive
3,O=c1[nH]cnc2[nH]ncc12,inactive
4,c1ccc2c(c1)Cc1ccccc1-2,inactive
5,CCCCCCO,inactive
6,O=C(O)Cn1c(=O)n(Cc2ccc(Br)cc2F)c(=O)c2ccc(Cl)cc21,inactive
7,OCc1ccccc1,inactive
8,Cc1ccc(C(C)C)c(O)c1,inactive
9,C=CC(=O)OCCC(=O)O,inactive
10,C=CC(C)CCCC(C)(C)O (stereo unspecified),inactive
11,COCCOC(=O)c1ccccc1C(=O)OCCOC,inactive
12,CCCCOC(=O)c1ccc(N)cc1,inactive
13,CC(CCO)CC(C)(C)C (stereo unspecified),inactive
14,C=CCCCCCCCCC(=O)O,inactive
15,C=C(C)[C@H]1CC=C(C)C(=O)C1,inactive
16,CCOCCOCCOCCO,inactive

row,Compound,outcome
1,O=C(O)c1ccc(S(=O)(=O)N(Cl)Cl)cc1,inactive
2,Clc1ccccn1,inactive
3,COCCCN,inactive
4,Brc1ccc(Br)c(Br)c1,inactive
5,CC1(C)NC(=O)NC1=O,inactive
6,Cc1ccc([N+](=O)[O-])cc1S(=O)(=O)O,inactive
7,CC1(C)OC[C@@H]2O[C@@]3(C(=O)O)OC(C)(C)O[C@H]3[C@@H]2O1,inactive
8,CNC(=S)N(C)C,inactive
9,O=C1CCCC1,inactive
10,CC(O)CC(C)(C)O (stereo unspecified),inactive
11,COC(=O)CCCC(=O)OC,inactive
12,C=CCc1ccc(OC)c(OC)c1,inactive
13,Cc1ccc(S(=O)(=O)N=C=O)cc1,inactive
14,O=S(=O)(O)c1ccccc1,inactive
15,CCNC(=S)NCC,inactive
16,C=CC[N+](C)(C)CC=C,inactive

# Molecular target: Vitamin D3 receptor (Homo sapiens) (UniProt P11473)
# Assay: qHTS assay to identify small molecule antagonists of the vitamin D receptor (VDR) signaling pathway (AID 743223; active = well fitted inhibition curve with a large enough effect in the signal ratio in the repeat runs, not every such curve was filed as active; the % refers to the signal ratio)
# Conditions: VDR-UAS-bla HEK293T, beta-lactamase FRET ratio, 16 h; series mostly up to 61 µM
# Method in brief: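 Antagonist mode: compound added to VDR-bla cells alongside agonist 1alpha,25-dihydroxyvitamin D3 (3 nM final), incubation 16 h at 37C. Read-out is LiveBLAzer FRET fluorescence, 2 h at room temperature.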
row,Compound,outcome
1,NCCN1CCNCC1,inactive
2,CCCCCCCC=O,inactive
3,O=c1[nH]cnc2[nH]ncc12,inactive
4,c1ccc2c(c1)Cc1ccccc1-2,inactive
5,CCCCCCO,inactive
6,OCc1ccccc1,inactive
7,Cc1ccc(C(C)C)c(O)c1,inactive
8,C=CC(=O)OCCC(=O)O,inactive
9,C=CC(C)CCCC(C)(C)O (stereo unspecified),inactive
10,COCCOC(=O)c1ccccc1C(=O)OCCOC,inactive
11,CCCCOC(=O)c1ccc(N)cc1,inactive
12,C=CCCCCCCCCC(=O)O,inactive
13,C=C(C)[C@H]1CC=C(C)C(=O)C1,inactive
14,CCOCCOCCOCCO,inactive
15,O=C(O)c1ccc(S(=O)(=O)N(Cl)Cl)cc1,inactive
16,Clc1ccccn1,inactive
17,Brc1ccc(Br)c(Br)c1,inactive
18,CC1(C)NC(=O)NC1=O,inactive
19,Cc1ccc([N+](=O)[O-])cc1S(=O)(=O)O,inactive
20,CC1(C)OC[C@@H]2O[C@@]3(C(=O)O)OC(C)(C)O[C@H]3[C@@H]2O1,inactive
21,CNC(=S)N(C)C,inactive
22,O=C1CCCC1,inactive
23,CC(O)CC(C)(C)O (stereo unspecified),inactive
24,COC(=O)CCCC(=O)OC,inactive
25,Cc1ccc(S(=O)(=O)N=C=O)cc1,inactive
26,CCNC(=S)NCC,inactive
27,C=CC[N+](C)(C)CC=C,inactive
